UDG counterscr: UDG inhibition counter-screen. Potency, µM (series often up to 115 µM), inactives show at the highest dose activity change, negative = inhibition, hits mostly inhibitors. FRET deamination/UDG coupled assay, UDG read, 4 h. hit rate 0.14% among 91,000; note: nearly all actives have a fitted effect of over 65% in size
AID inh: inhibitors of human activation induced cytidine deaminase | Q9GZX7 | AID deamination FRET fluorescence, UDG-coupled, 4 h | Potency, µM (titrated, usually from 115 µM), most hits filed as inhibitors | hit rate 0.32% among 91,000 | AID 1347428; note: nearly all actives have a fitted effect of over 25% in size
Target sequence (Q9GZX7 whole entry, looked up): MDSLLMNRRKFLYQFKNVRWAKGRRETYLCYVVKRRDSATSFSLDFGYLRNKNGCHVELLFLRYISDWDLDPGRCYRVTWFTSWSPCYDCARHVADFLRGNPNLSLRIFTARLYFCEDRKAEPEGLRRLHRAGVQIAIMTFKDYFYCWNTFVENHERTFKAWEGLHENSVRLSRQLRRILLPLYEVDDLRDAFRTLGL
Starred values were filed as active, the others as inactive; i = inactive; u = inconclusive. Hits are enriched below; roughly 0.47% of the tested compounds scored in any of these assays. Calls come from the whole dose curve; as a rule, active = well fitted curve in the direction sought with a large enough effect; inconclusive = small, poorly fitted or top-dose-only effect, or another doubt; inactive = no such curve, though single readings can be large; an effect the other way counts as inactive or inconclusive. % is set by controls: 0 for no effect and ±100 for the full control effect; potency is the fitted concentration of half-maximal effect.

SMILES	UDG counterscr	AID inh
CN(N=O)c1ccc(O)c(O)c1	-7%	25µM*
Cc1[nH]nc2c1C(c1ccc(-c3ccc(F)cc3)o1)SCC(=O)N2 (stereo unspecified)	-6%	i
CCCCc1ccc2[nH]c(C)c(CCN)c2c1	6%	i
CC(C(=O)NCc1cccs1)N1CC=C(c2ccccc2)CC1 (stereo unspecified)	-10%	i
O=c1oc2ccccc2c(O)c1C(c1ccccc1)c1c(O)c2ccccc2oc1=O	13%	45µM*
CN1CC[C@@]2(C)c3cc(O)ccc3N(C)C12 (stereo partly specified)	-4%	11µM*
C/C(=C\c1cn(C)c2ccccc12)[N+](=O)[O-]	-11%	i
Cc1ccccc1-n1c(/C=C/c2ccccc2F)nc2ccccc2c1=O	-11%	i
Cc1c(C(c2ccc(O)cc2)c2c(O)c3ccccc3oc2=O)c(=O)n(-c2ccccc2)n1C (stereo unspecified)	4%	i
CN(C)C(CSS(=O)(=O)c1ccccc1)CSS(=O)(=O)c1ccccc1	-18%	u
CC12CCC(O)CC1CCC1[C@@H]2CCC2(C)C(C3=CC(=O)OC3)C(O)CC12O (stereo partly specified)	-3%	i
O=[N+]([O-])/C=C/c1c[nH]c2ccccc12	5%	i
CC12CNCC(C)(CNC1)C2=O	50µM*	u
Cc1ccc(-n2c(/C=C\c3ccc(F)cc3)nc3ccccc3c2=O)cc1Cl	89µM*	u
COc1ccccc1-n1c(/C=C/c2ccccc2)nc2ccccc2c1=O	0%	i

Screens: PubChem BioAssay, National Center for Advancing Translational Sciences (NCATS)
